The source of these data is the supplement of paper PMC6853941.

Where a name gives a salt, the structure may show the parent alone. A number with no mark means an inactive call.

This assay has as its system MCF10A. The experiment in a line: perturbation Mahalanobis distance of morphological profile vs DMSO controls (Mahalanobis distance (SD units)); higher = stronger morphological change, active = 7 or more. Conditions: screen batch: Batch2_Mahalanobis_Distance; 72 h. As for the experimental part: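 MCF10A cells were seeded onto drugs dispensed acoustically into 384-well plates, using one dose per drug chosen from its human peak plasma concentration, and incubated for 72 h at 37 °C. Cells were stained for DNA, tubulin and mitochondria and imaged; 78 CellProfiler features were extracted, plate-normalised and compared with DMSO wells.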
On to `C[C@H](N[C@@H](CCc1ccccc1)C(=O)O)C(=O)N1CCC[C@H]1C(=O)O` [Enalaprilat] (0.67 µM), for which the “perturbation Mahalanobis distance” value was 2.89.
For `CCN1CC(CCN2CCOCC2)C(c2ccccc2)(c2ccccc2)C1=O` (stereo not given) [Doxapram] (66 µM) the value was 2.47; for `NNc1nncc2ccccc12` [Hydralazine] (15.6 µM), 3.91; for `Nc1nc(Cl)nc2c1ncn2[C@@H]1O[C@H](CO)[C@@H](O)[C@@H]1F` [Clofarabine] (7.5 µM), 16.5 (active).
The figure for `CN(C)CCCC1(c2ccc(F)cc2)OCc2cc(C#N)ccc21` (stereo not given) [Citalopram] (3.1 µM) is 2.43; for `CC(C)C1CCC(C(=O)N[C@H](Cc2ccccc2)C(=O)O)CC1` (stereo not given in full) [Nateglinide] (66.1 µM) it is 3.16.
On to `CO[C@H]1O[C@@H]2O[C@@]3(C)CC[C@H]4[C@H](C)CC[C@@H]([C@H]1C)[C@@]24OO3` [Artemether] (3.9 µM), for which the “perturbation Mahalanobis distance” value is 2.48.
For `CC(C)N=C(N)/N=C(\N)Nc1ccc(Cl)cc1` [Proguanil] (3 µM) the value was 3.24; for `OC(CCN1CCCCC1)(c1ccccc1)C1CCCCC1` (stereo not given) [Trihexyphenidyl] (3.3 µM), 2.42.
With `CC[N+](C)(C)Cc1ccccc1Br` [Bretylium Tosylate] (84.1 µM), the “perturbation Mahalanobis distance” value is 2.83.
The figure for `C[N+](C)(C)CCOC(=O)CCC(=O)OCC[N+](C)(C)C` [Succinylcholine Chloride] (12.65 µM) is 2.84.
For `CCCc1nc(C(C)(C)O)c(C(=O)OCc2oc(=O)oc2C)n1Cc1ccc(-c2ccccc2-c2nn[nH]n2)cc1` [Olmesartan Medoxomil] (8.1 µM) the value was 1.74; for `Nc1nc(NC2CC2)c2ncn(C3C=C[C@H](CO)C3)c2n1` (stereo not given in full) [Abacavir] (74.4 µM), 2.47.
The figure for `O=C(Nc1ncc([N+](=O)[O-])s1)c1ccccc1O` [Tizoxanide] (48.8 µM) is 3.
For the molecule `CCOC(=O)c1ncn2c1CN(C)C(=O)c1cc(F)ccc1-2` [Flumazenil] (1.6 µM), the “perturbation Mahalanobis distance” value is 3.54.
For `O=C(Nc1ccc([N+](=O)[O-])cc1Cl)c1cc(Cl)ccc1O` [Niclosamide] (5.3 µM) the value was 5.7.
For `Cc1[nH]c(=O)c(C#N)cc1-c1ccncc1` [Milrinone] (5.9 µM) the value was 3.46; for `COc1cccc2c1C(=O)c1c(O)c3c(c(O)c1C2=O)C[C@@](O)(C(=O)CO)C[C@@H]3O[C@H]1C[C@H](N)[C@H](O)[C@H](C)O1` [Doxorubicin] (0.18 µM), 16.7 (active); for `Nc1ccn([C@H]2CC[C@@H](CO)O2)c(=O)n1` [Zalcitabine] (2.4 µM), 3.2.
For `NC(=O)NO` [Hydroxyurea] (650 µM) the value was 15.4 (active); for `CCOC(=O)C1=C[C@@H](OC(CC)CC)[C@H](NC(C)=O)[C@@H](N)C1` [Oseltamivir] (1 µM), 1.77; for `Nc1ccn([C@@H]2O[C@H](CO)[C@@H](O)[C@@H]2O)c(=O)n1` [Cytarabine] (10.3 µM), 17.9 (active).
With `COCCCC/C(=N\OCCN)c1ccc(C(F)(F)F)cc1` [Fluvoxamine] (3.9 µM), the “perturbation Mahalanobis distance” value was 2.47.
The figure for `Cc1oncc1C(=O)Nc1ccc(C(F)(F)F)cc1` [Leflunomide] (333.1 µM) is 2.68; for `CNCCCC12CCC(c3ccccc31)c1ccccc12` [Maprotiline] (10.8 µM) it is 6.41.
For `CCC(C)n1ncn(-c2ccc(N3CCN(c4ccc(OC[C@H]5CO[C@](Cn6cncn6)(c6ccc(Cl)cc6Cl)O5)cc4)CC3)cc2)c1=O` (stereo not given in full) [Itraconazole] (14.2 µM) the value was 2.7; for `Cc1cc2cc3c(C)cc(=O)oc3c(C)c2o1` [Trioxsalen] (0.07 µM), 2.45.
For `COCCCOc1cc(C[C@@H](C[C@H](N)[C@@H](O)C[C@H](C(=O)NCC(C)(C)C(N)=O)C(C)C)C(C)C)ccc1OC` [Aliskiren] (2.5 µM) the value was 2.64; for `C[C@]12C=CC(=O)C=C1CC[C@@H]1[C@@H]2[C@@H](O)C[C@@]2(C)[C@H]1CC[C@]2(O)C(=O)CO` [Prednisolone] (13.9 µM), 3.8; for `CN1C(CCl)Nc2cc(Cl)c(S(N)(=O)=O)cc2S1(=O)=O` (stereo not given) [Methyclothiazide] (0.5 µM), 2.45.
Turning to `CC(=O)O[C@@]12CO[C@@H]1C[C@H](O)[C@@]1(C)C(=O)[C@H](O)C3=C(C)[C@@H](OC(=O)[C@H](O)[C@@H](NC(=O)OC(C)(C)C)c4ccccc4)C[C@@](O)([C@@H](OC(=O)c4ccccc4)[C@H]21)C3(C)C` [Docetaxel] (22.7 µM), the “perturbation Mahalanobis distance” value is 2.26.
Turning to `CC(C)NCC(O)c1ccc(O)c(O)c1` (stereo not given) [Isoproterenol] (11.8 µM), the “perturbation Mahalanobis distance” value is 4.76.
For `CC(C)(C#N)c1cc(Cn2cncn2)cc(C(C)(C)C#N)c1` [Anastrozole] (0.51 µM) the value was 3.49; for `CN(C)CCCN1c2ccccc2Sc2ccc(C(F)(F)F)cc21` [Triflupromazine] (1.4 µM), 4.32; for `CCN(CC)C(=S)SSC(=S)N(CC)CC` [Disulfiram] (6.7 µM), 3.
